# “And” between values parts separate entries of the source, which are not always exact repeats. Equal entries are not always repeated. Values without a mark were called inactive. Results filed as inconclusive are left out. Where a call stands in place of a potency, no number is given. The source made the active and inactive calls. Unless noted, calls come from the whole dose curve; as a rule, active = well fitted curve in the direction sought with a large enough effect in the repeat runs; inconclusive = weak or mixed curves; inactive = no such curve, though single readings can be large; an effect the other way counts as inactive or inconclusive.
# Experiments:
# [1] = qHTS assay to identify small molecule antagonists of the estrogen receptor alpha (ER-alpha) signaling pathway using the BG1 cell line in the presence of 0.1 nM 17-beta-estradiol - cell viability counter screen (AID 1259241); details: VM7Luc4E2 (BG1) viability, CellTiter-Fluor protease, 22 h, 0.1 nM estradiol agonist added; series mostly up to 92.4 µM; note: nearly all actives have a fitted effect of over 40% in size
# Procedure, shortened: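 VM7Luc4E2 cells (endogenous ER-alpha, 4×ERE-luciferase), hormone-starved 5 days in charcoal-stripped FBS, were treated with compounds plus 0.1 nM 17beta-estradiol for 22 hr at 37C; viability read in same wells as CellTiter-Fluor live-cell protease fluorescence.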
# [2] = qHTS assay to identify small molecule antagonists of the androgen receptor (AR) signaling pathway using the MDA cell line in the presence of 0.5 nM R1881 - cell viability counter screen (AID 1259242); details: MDA-kb2 viability, CellTiter-Fluor protease fluorescence, 16 h; series mostly up to 92.4 µM; note: nearly all actives have a fitted effect of over 45% in size; note: potency is the fitted concentration of half-maximal effect
# Procedure, shortened: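 R1881 at 0.5 nM final stimulated MDA-kb2 cells during 16 hr compound treatment at 37C. Cytotoxicity read: CellTiter-Fluor fluorescence after 30 min.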
# [3] = qHTS assay to identify small molecule phospholipidosis (PLD) inducers (AID 1259344; active = well fitted curve in the direction sought with a large enough effect; an effect the other way counts as inactive or inconclusive; note: potency is the fitted concentration of half-maximal effect); details: HepG2 phospholipidosis, LipidTOX Red imaging, 24 h; series mostly up to 38.3 µM
# Procedure, shortened: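 HepG2 cells, 900/well, treated with compound plus LipidTOX Red for 24 h at 37 C; amiodarone positive and DMSO negative controls. Fixed with paraformaldehyde/Hoechst, then high-content imaging scored LipidTOX pit count and integrated intensity per well and per cell.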
# [4] = qHTS assay to identify small molecule HDAC inhibitors (AID 1259364); details: HCT-116 HDAC-Glo I/II luminescence, 2 h; series mostly up to 92.4 µM; note: potency is the fitted concentration of half-maximal effect;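 note: wild-type HCT-116 cells with endogenous class I/II HDAC activity; nearly all actives have a fitted effect of over 45% in size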; for activity change, negative = inhibition: top concentration of the series differs between compounds
# Procedure, shortened: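 Relative class I and II HDAC activity is taken from the luminogenic signal in HCT-116 cells, with compound exposure 2 hr and reagent development 30 min at room temperature.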
# [5] = qHTS assay to identify small molecule HDAC inhibitors - cell viability counter screen (AID 1259365); details: HCT-116 viability, CellTiter-Glo ATP luminescence, 2 h; series mostly up to 92.4 µM; note: nearly all actives have a fitted effect of over 50% in size
# Procedure, shortened: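 Wild-type HCT-116 cells were seeded at 1,500 per well, incubated overnight at 37 C, then exposed to compounds in DMSO for 2hr. Viability was read by CellTiter-Glo luminescence after 30min at room temperature.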
# [6] = qHTS assay to identify small molecule agonists of the sonic hedgehog signaling (Shh) pathway - cell viability counter screen (AID 1259366); details: NIH/3T3 Gli1-Luc viability, CellTiter-Fluor, 24 h; series mostly up to 92.4 µM; note: nearly all actives have a fitted effect of over 50% in size; note: potency is the fitted concentration of half-maximal effect
# Procedure, shortened: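 NIH/3T3-derived 3T3 Gli1-Luc cells (stable Gli1-responsive firefly luciferase reporter) were seeded, rested 4 hr at 37 C/5% CO2, then exposed to compounds in DMSO for 24 hr; viability was read by CellTiter-Fluor fluorescence in the same wells.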
# [7] = qHTS assay to identify small molecule antagonists of the sonic hedgehog signaling (Shh) pathway - cell viability counter screen (AID 1259367); details: NIH/3T3 Gli1-Luc viability, CellTiter-Fluor, 24 h; series mostly up to 92.4 µM; note: nearly all actives have a fitted effect of over 55% in size; note: potency is the fitted concentration of half-maximal effect
# Procedure, shortened: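 NIH/3T3-derived Gli1-Luc reporter cells, 2,000/well, plated 4 hr before compound addition, then stimulated with conditioned medium for 24 hr at 37C. Viability measured in the same wells by CellTiter-Fluor fluorescence, reagent added at 23 hr for 1 hr.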
# [8] = qHTS assay to identify small molecule agonists of the sonic hedgehog signaling (Shh) pathway (AID 1259368; calls by dose curve; note: nearly all actives have a fitted effect of over 15% in size); details: NIH/3T3 Gli1-Luc reporter, luciferase, 24 h; series mostly up to 92.4 µM
# Procedure, shortened: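 Mouse fibroblast (NIH/3T3) reporter cells with stably integrated Gli1-Luc were treated 24 hr with compound; firefly luciferase luminescence served as the read-out.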
# [9] = target: Estrogen receptor (Homo sapiens) (UniProt P03372); test: qHTS assay to identify small molecule antagonists of the estrogen receptor alpha (ER-alpha) signaling pathway using the BG1 cell line in the presence of 0.1 nM 17-beta-estradiol (AID 1259244); details: VM7Luc4E2 (BG1) ERE-luciferase, antagonist mode, 0.1 nM E2, 22 h; series mostly up to 92.4 µM; note: nearly all actives have a fitted effect of over 50% in size
# Procedure, shortened: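 VM7Luc4E2; 4xERE-luciferase; 0.1 nM E2 final; 22 h co-incubation, 37C; ONE-Glo luminescence after 30 min at room temperature.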
# Sequence of Estrogen receptor (Homo sapiens) (P03372 whole entry, looked up): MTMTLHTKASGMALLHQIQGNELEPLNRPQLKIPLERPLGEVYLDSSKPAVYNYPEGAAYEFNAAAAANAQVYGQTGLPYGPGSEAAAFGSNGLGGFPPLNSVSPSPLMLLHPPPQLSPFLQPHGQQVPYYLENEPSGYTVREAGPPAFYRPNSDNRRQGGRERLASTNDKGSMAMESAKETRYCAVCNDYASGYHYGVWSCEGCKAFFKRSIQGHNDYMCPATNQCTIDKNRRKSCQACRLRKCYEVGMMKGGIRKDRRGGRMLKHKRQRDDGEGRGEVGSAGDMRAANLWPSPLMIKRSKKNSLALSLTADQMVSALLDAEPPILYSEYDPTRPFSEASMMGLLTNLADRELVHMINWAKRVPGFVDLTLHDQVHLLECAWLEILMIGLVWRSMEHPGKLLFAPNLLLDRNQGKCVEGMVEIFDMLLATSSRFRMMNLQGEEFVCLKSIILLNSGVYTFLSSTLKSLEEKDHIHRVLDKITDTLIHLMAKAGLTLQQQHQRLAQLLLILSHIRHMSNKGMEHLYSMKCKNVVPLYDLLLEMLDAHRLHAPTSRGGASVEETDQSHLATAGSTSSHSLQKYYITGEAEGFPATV
structure (smiles),measurement,setting,value
CC(C)C(=O)c1c(C(C)C)nn2ccccc12,Potency,[1],inactive
same,Potency,[2],inactive
same,PLD induction,[3],-2.74% [at 7.66 µM]
same,Potency,[4],inactive
same,Potency,[5],inactive
same,Potency,[6],inactive
same,Potency,[7],inactive
same,Potency,[8],inactive
CCC(CO)(CO)COCC(CC)(CO)CO,Potency,[1],inactive
same,Potency,[2],inactive
same,Potency,[4],inactive
same,Potency,[5],inactive
same,Potency,[6],inactive
same,Potency,[7],inactive
same,Potency,[8],inactive
Cc1cccc(O)c1C,Potency,[1],inactive
same,Potency,[2],inactive
same,Potency,[9],inactive
same,Potency,[4],inactive
same,Potency,[5],inactive
same,Potency,[6],inactive
same,Potency,[7],inactive
same,Potency,[8],inactive
CC(C)(C)c1cc(C(C)(C)C)c(O)c(C(C)(C)C)c1,Potency,[1],inactive
same,Potency,[2],inactive
same,Potency,[9],inactive
same,Potency,[4],inactive
same,Potency,[5],inactive
same,Potency,[6],inactive
same,Potency,[7],inactive
same,Potency,[8],inactive
NC(N)=NC(=O)Cc1c(Cl)cccc1Cl,Potency,[1],inactive
same,Potency,[2],inactive
same,Potency,[3],inactive
same,Potency,[4],inactive
same,Potency,[5],inactive
same,Potency,[7],inactive
same,Potency,[8],inactive
N[C@@H]1CONC1=O,Potency,[1],inactive
same,Potency,[2],inactive
same,Potency,[3],inactive
same,Potency,[4],inactive
same,Potency,[5],inactive
same,Potency,[6],inactive
same,Potency,[7],inactive
same,Potency,[8],inactive
NC(Cc1ccc(Cl)cc1)C(=O)O (configuration not stated),"activity change, negative = cytotoxicity",[1],0.121% [at 0.349 µM]
same,"viability change, negative = cytotoxic",[2],4.52% [at 0.349 µM]
same,Potency,[3],inactive
same,"activity change, negative = inhibition",[4],-0.367% [at 0.349 µM]
same,"activity change, negative = cytotoxicity",[5],1.43% [at 0.349 µM]
same,"viability change, negative = cytotoxic",[6],0.958% [at 0.349 µM]
same,"viability change, negative = cytotoxic",[7],2.83% [at 0.349 µM]
same,activity change,[8],"-0.363% [at 0.349 µM, hits give high values]"
CNCCC(Oc1ccc(C(F)(F)F)cc1)c1ccccc1 (configuration not stated),Potency,[1],inactive
same,Potency,[2],29.8 µM (active)
same,Potency,[3],10 µM (active)
same,Potency,[4],inactive
same,Potency,[5],inactive
same,Potency,[6],60.3 µM (active) and 29.8 µM (active)
same,Potency,[7],26.9 µM (active) and 29.8 µM (active)
same,Potency,[8],inactive
COC(c1ccccc1)(c1ccccc1)[C@H](Oc1nc(C)cc(C)n1)C(=O)O,Potency,[1],inactive
same,Potency,[2],inactive
same,Potency,[3],inactive
same,Potency,[4],inactive
same,Potency,[5],inactive
same,Potency,[6],inactive
same,Potency,[7],inactive
same,Potency,[8],inactive
c1ccc2cc3c(ccc4ccccc43)cc2c1,Potency,[1],inactive
same,Potency,[2],inactive
same,Potency,[9],inactive
same,Potency,[4],30.7 µM (active) and 27.3 µM (active)
same,Potency,[5],inactive
same,Potency,[6],inactive
same,Potency,[7],inactive
same,Potency,[8],inactive
CC(C)(C)NC(=O)[C@@H]1CN(Cc2cccnc2)CCN1C[C@@H](O)C[C@@H](Cc1ccccc1)C(=O)N[C@H]1c2ccccc2C[C@H]1O,Potency,[1],inactive
same,Potency,[2],inactive
same,Potency,[3],inactive
same,Potency,[4],inactive
same,Potency,[5],inactive
same,Potency,[8],inactive
CC1COc2c(N3CCN(C)CC3)c(F)cc3c(=O)c(C(=O)O)cn1c23 (configuration not stated),Potency,[1],inactive
same,Potency,[2],inactive
same,Potency,[3],inactive
same,Potency,[4],inactive
same,Potency,[5],inactive
same,Potency,[6],inactive
same,Potency,[7],inactive
same,Potency,[8],inactive
CC(=O)OCC1=C(C(=O)O)N2C(=O)[C@@H](NC(=O)Cc3cccs3)[C@H]2SC1,Potency,[1],inactive
same,Potency,[2],inactive
same,Potency,[3],inactive
same,Potency,[4],inactive
same,Potency,[5],inactive
same,Potency,[6],inactive
same,Potency,[7],inactive
same,Potency,[8],inactive
O=C(O)c1cn(-c2ccc(F)cc2)c2cc(N3CCNCC3)c(F)cc2c1=O,Potency,[1],inactive
same,Potency,[2],inactive
same,Potency,[3],inactive
same,Potency,[4],inactive
same,Potency,[5],inactive
same,Potency,[6],inactive
same,Potency,[7],inactive
same,Potency,[8],inactive
C=CC(=O)OCCCCCCCC,Potency,[1],inactive
same,Potency,[2],inactive
same,Potency,[9],inactive
same,Potency,[4],inactive
same,Potency,[5],inactive
same,Potency,[6],inactive
same,Potency,[7],inactive
same,Potency,[8],inactive
O=C(O)c1cccc(C(=O)O)c1,Potency,[1],inactive
same,Potency,[2],inactive
same,Potency,[9],inactive
same,Potency,[4],inactive
same,Potency,[5],inactive
same,Potency,[6],inactive
same,Potency,[7],inactive
same,Potency,[8],inactive
CC(C)(C)NCC(O)COc1ccccc1OCC1CCCO1 (configuration not stated),Potency,[1],inactive
same,Potency,[2],inactive
same,Potency,[9],inactive
same,Potency,[4],inactive
same,Potency,[5],inactive
same,Potency,[6],inactive
same,Potency,[7],inactive
same,Potency,[8],inactive

# From PubChem BioAssay (Tox21)
